HNF4A DNA FP – change in binding of human HNF4A to DNA, primary screen, biochemical, fluorescence polarization, FITC-DNA. Hepatocyte nuclear factor 4-alpha (Homo sapiens), P41235. 1 h. 360,000 tested, 0.3% active. activity change, % at 10 µM. AID 1224865, 2016; in the data active = activity change above about 30%, passing the limit was not always enough
Target sequence (P41235 whole entry, looked up): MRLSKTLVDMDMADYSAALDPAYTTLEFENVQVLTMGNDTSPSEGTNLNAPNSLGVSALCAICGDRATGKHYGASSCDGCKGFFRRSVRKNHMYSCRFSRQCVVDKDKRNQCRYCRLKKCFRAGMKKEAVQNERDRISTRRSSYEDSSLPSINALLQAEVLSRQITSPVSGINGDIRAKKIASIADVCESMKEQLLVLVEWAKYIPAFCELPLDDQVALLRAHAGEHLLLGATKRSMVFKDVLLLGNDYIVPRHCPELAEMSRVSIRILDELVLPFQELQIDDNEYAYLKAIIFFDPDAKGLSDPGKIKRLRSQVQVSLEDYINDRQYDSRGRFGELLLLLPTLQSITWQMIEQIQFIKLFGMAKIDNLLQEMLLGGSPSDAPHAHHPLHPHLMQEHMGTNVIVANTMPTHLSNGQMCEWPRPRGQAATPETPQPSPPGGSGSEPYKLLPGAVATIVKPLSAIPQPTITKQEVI
TPT1 inh – Candida albicans TPT1 enzyme inhibitors, primary screen, biochemical, fluorescence polarization; tRNA 2'-phosphotransferase TPT1 (Candida albicans SC5314); recombinant caTPT1, FP RNA substrate dephosphorylation; inhibition, % at 5 µM; 300,000 tested, 0.81% active; AID 1962, 2009;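 active = inhibition above the mean of all tested compounds plus 3 SD, set per screening campaign, cut at about 24% in these data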
Rpn11 block – Rpn11 (PSMD14) deubiquitinase inhibitors, primary screen, biochemical, fluorescence polarization, uHTS | human 26S proteasome, Ub4-pepOG fluorescence polarization; 20S core pre-blocked with epoxomicin | inhibition, % at 20 µM | 360,000 tested, 0.59% active | AID 588493, 2011;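 active = inhibition at 20 µM, scaled to each plate's controls, above about 33%, limit read from the data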
Myeloid diff 2 – induction of myeloid progenitor differentiation, primary screen, cell-based, flow cytometry, MLPCN library; 360,000 tested, 1% active; AID 624256, 2012; calls only at 10 µM; ER-HoxA9 myeloid progenitors, lysozyme-GFP differentiation;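 active = normalized GFP-positive differentiation at or above the plate's own cutoff, the solvent-only control mean plus 3 SD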;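 note: cells exposed to compound for four days before flow analysis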
HNF4a DNA conf – change in HNF4A binding to DNA, retest, confirmation, biochemical, fluorescence polarization, FITC-DNA. shares compounds with HNF4A DNA FP. activity change, % at 12.5 µM. 210 tested, 99% active. AID 1224897, 2016. 1 h; call rule not given here
Large screens that a line does not name were inactive (follow-up assays come after a bar, where shown). This is a sample that favours compounds with a hit; in the whole collection about 2.1% have one here.

O=C(COC(=O)Cc1ccc(Cl)cc1Cl)Nc1ccccc1OC(F)F	none
O=C(N/N=C/c1ccc(-c2ccc([N+](=O)[O-])cc2)o1)[C@H]1C[C@@H]1c1ccccc1	HNF4A DNA FP 64.9 (not shown: Rpn11 block) | HNF4a DNA conf 73.8
Cc1nc(CSc2nsc(/C=C/N(C)C)c2C#N)cs1	HNF4A DNA FP 70.2 (not shown: TPT1 inh, Rpn11 block) | HNF4a DNA conf 62.0
COc1ccc(N2CCN(C(=O)CN(C)S(=O)(=O)c3cnc[nH]3)CC2)cc1	none
O=C(N/N=C/c1ccc(O)cc1O)/C(=C/c1ccccc1)CCO	none
CCN(C(=O)COC(=O)/C(C#N)=C/c1ccc(N(C)C)cc1)C1CCS(=O)(=O)C1 (stereo not given)	HNF4A DNA FP 46.3 (no result: TPT1 inh) | HNF4a DNA conf 71.3
COc1cc(C(O)CO)ccc1OS(=O)(=O)O (stereo not given)	none
CN(/C=C/C(=C\C=[N+](C)c1ccccc1)OCCCS(=O)(=O)[O-])c1ccccc1	HNF4A DNA FP 87.3 (not shown: Rpn11 block) | HNF4a DNA conf 106.5
CN(C)c1ccc(/C=N/NC(=O)c2cc(-c3ccc4c(c3)OCO4)n[nH]2)cc1	HNF4A DNA FP 47.4 (not shown: Rpn11 block) | HNF4a DNA conf 59.4
O=C(N/N=C\C=C\c1ccc(Br)cc1)c1ccc2c(c1)OCO2	HNF4A DNA FP 49.7, Rpn11 block 116.3 | HNF4a DNA conf 61.9
CN(C)c1ccc(C=C2C=C(c3ccccc3)OC2=O)cc1	HNF4A DNA FP 55.3 (no result: TPT1 inh) | HNF4a DNA conf 48.8
Nc1cc2c(cc1Cl)-c1ccc([N+](=O)[O-])cc1C2=NO	HNF4A DNA FP 50.7 (no result: TPT1 inh, Myeloid diff 2) | HNF4a DNA conf 51.8
CC/C(=C\c1oc2cc3ccccc3cc2[n+]1CC)Nc1ccccc1	HNF4A DNA FP 50.7 | HNF4a DNA conf 88.3
Cc1cc(C)c(S(=O)(=O)Nc2ccc(OCC(=O)O)cc2)c(C)c1	none
CCOC(=O)C1=C(C)N=c2s/c(=C\c3ccc(C(=O)O)cc3)c(=O)n2C1c1ccc(F)cc1 (stereo not given)	none (no result: TPT1 inh)
Cc1ccc(/C=C2/Sc3ccc(C(=O)NCc4ccccn4)cc3NC2=O)cc1	HNF4A DNA FP 72.0 (not shown: Rpn11 block) | HNF4a DNA conf 57.6
CC1(c2ccccc2)NC(=O)N(CC(=O)N2CCN(S(=O)(=O)c3ccccc3[N+](=O)[O-])CC2)C1=O (stereo not given)	none
O=C(Nc1nc2c(s1)CN(Cc1ccccc1)CC2)C1CCCC1	none
COc1cc(/C=C2/C(=O)N(C)C(=S)N2C)ccc1OCc1cccc(F)c1	HNF4A DNA FP 36.2 (not shown: Rpn11 block, Myeloid diff 2) | HNF4a DNA conf 49.8
COc1ccccc1OCC(=O)N/N=C1/SCC(=O)N1Cc1ccccc1	none
COCCNC(=O)c1cc(-c2ccccc2)sc1N	HNF4A DNA FP 54.7 (no result: TPT1 inh, Rpn11 block) | HNF4a DNA conf 85.2
COc1ccc(NS(=O)(=O)c2cc([N+](=O)[O-])ccc2NN=Cc2ccccc2OCC(=O)O)cc1	none (no result: TPT1 inh)
CCc1ccc(OCc2n[nH]c(=S)n2C(C)CCCC(C)C)cc1 (stereo not given)	none
CCc1ccc(/C=C2/SC(=S)N(CCC(=O)Nc3cccc(C(=O)O)c3)C2=O)cc1	Myeloid diff 2 inconclusive
COc1ccc(N2C(=NC(=O)CCC3CCCC3)SC3CS(=O)(=O)CC32)cc1 (stereo not given)	none
Cc1ccc(NC(=S)/C(=C(\[O-])c2ccc(C)c([N+](=O)[O-])c2)[n+]2ccccc2)cc1C	none (no result: HNF4A DNA FP, Rpn11 block, Myeloid diff 2)

Source: PubChem BioAssay
